Reference: the supplement of paper PMC4022240
± gives the standard deviation.

Key:
Assay in all cases: peptide microarray binding signal (635 nm), min-max normalized on array (fraction of array maximum); higher = stronger binding
Details in all cases: peptide region: H3 11-23
[1] = molecular target: T1, HaloTag-ATRX ADD domain (163-292)
T1 chain: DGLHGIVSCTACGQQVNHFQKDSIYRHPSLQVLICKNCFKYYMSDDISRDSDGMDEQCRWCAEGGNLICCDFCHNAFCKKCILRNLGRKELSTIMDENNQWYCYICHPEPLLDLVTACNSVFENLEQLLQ
In short: (§1)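 Two probe formats were used for 1 h at 4°C: biotin-labelled HaloTag reader fusions (10 nM to 1 μM) with streptavidin-Alexa Fluor 647, and rabbit histone antibodies (1:10,000 to 1:2,000) with anti-rabbit Alexa 647. Both were applied to nitrocellulose arrays of histone 13-mer peptide–cellulose conjugates printed in triplicate with a Cy3 tracer and blocked overnight at 4°C. Signal was read at 635 nm and misprints at 532 nm on an Axon GenePix 4000B. Binding signal is expressed as the triplicate-spot mean intensity, min-max scaled for each library.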

[2] = molecular target: HaloTag-ING2 PHD (mouse Ing2 200-280)
In short: as §1

[3] = molecular target: anti-H3K4me3 antibody ab8580
In short: as §1

[4] = molecular target: anti-H3K9me3 antibody ab8898
In short: as §1

[5] = peptide modifications: H3K14me1 H3K18me1, binder concentration: 1:2,000 dilution
[6] = peptide modifications: H3K14me1 H3K18me1, binder concentration: 1:10,000 dilution
[7] = peptide modifications: H3K14me2, binder concentration: 1:2,000 dilution
[8] = peptide modifications: H3K14me2, binder concentration: 1:10,000 dilution
[9] = peptide modifications: H3K14me1 H3K18me3, binder concentration: 1:2,000 dilution
[10] = peptide modifications: H3K14me1 H3K18me3, binder concentration: 1:10,000 dilution
[11] = peptide modifications: H3K14me2 H3K18ac, binder concentration: 1:2,000 dilution
[12] = peptide modifications: H3K14me2 H3K18ac, binder concentration: 1:10,000 dilution
[13] = peptide modifications: H3K14me2 H3K18me1, binder concentration: 1:2,000 dilution
[14] = peptide modifications: H3K14me2 H3K18me1, binder concentration: 1:10,000 dilution
[15] = peptide modifications: H3K14me1 H3R17me2s, binder concentration: 1:2,000 dilution
[16] = peptide modifications: H3K14me1 H3R17me2s, binder concentration: 1:10,000 dilution
[17] = peptide modifications: H3K14me1 H3R17me2a, binder concentration: 1:2,000 dilution
[18] = peptide modifications: H3K14me1 H3R17me2a, binder concentration: 1:10,000 dilution
[19] = peptide modifications: H3K14me1 H3K18me2, binder concentration: 1:2,000 dilution
[20] = peptide modifications: H3K14me1 H3K18me2, binder concentration: 1:10,000 dilution
[21] = peptide modifications: H3K14me1 H3R17me1, binder concentration: 1:2,000 dilution
[22] = peptide modifications: H3K14me1 H3R17me1, binder concentration: 1:10,000 dilution
[23] = peptide modifications: H3K14me1 H3R17cit, binder concentration: 1:2,000 dilution
[24] = peptide modifications: H3K14me1 H3R17cit, binder concentration: 1:10,000 dilution

B1: H3 11-23 T G G Kme A P R Kme Q L A T K (peptide)
chain: TGGKAPRKQLATK
peptide microarray binding signal ([1]; peptide modifications: H3K14me1 H3K18me1, binder concentration: 50 nM): 0.00561 ± 0.00015
peptide microarray binding signal ([1]; peptide modifications: H3K14me1 H3K18me1, binder concentration: 500 nM): 0.00886 ± 0.00086
peptide microarray binding signal ([2]; peptide modifications: H3K14me1 H3K18me1, binder concentration: 10 nM): 0.0118 ± 0.0022
peptide microarray binding signal ([2]; peptide modifications: H3K14me1 H3K18me1, binder concentration: 100 nM): 0.0213 ± 0.0055
peptide microarray binding signal [3, 5]: 0.00619 ± 0.0022
peptide microarray binding signal [3, 6]: 0.00611 ± 0.00051
peptide microarray binding signal [4, 5]: 0.00311 ± 0.00053
peptide microarray binding signal [4, 6]: 0.00213 ± 5.2e-05

B2: H3 11-23 T G G Kme2 A P R K Q L A T K (peptide)
chain: TGGKAPRKQLATK
peptide microarray binding signal ([1]; peptide modifications: H3K14me2, binder concentration: 50 nM): 0.00614 ± 7.5e-05
peptide microarray binding signal ([1]; peptide modifications: H3K14me2, binder concentration: 500 nM): 0.0148 ± 0.0014
peptide microarray binding signal ([2]; peptide modifications: H3K14me2, binder concentration: 10 nM): 0.00806 ± 0.00059
peptide microarray binding signal ([2]; peptide modifications: H3K14me2, binder concentration: 100 nM): 0.00928 ± 0.002
peptide microarray binding signal [3, 7]: 0.00381 ± 0.00026
peptide microarray binding signal [3, 8]: 0.00331 ± 0.00013
peptide microarray binding signal [4, 7]: 0.00619 ± 0.00091
peptide microarray binding signal [4, 8]: 0.00548 ± 0.0005

B3: H3 11-23 T G G Kme A P R Kme3 Q L A T K (peptide)
chain: TGGKAPRKQLATK
peptide microarray binding signal ([1]; peptide modifications: H3K14me1 H3K18me3, binder concentration: 50 nM): 0.00705 ± 0.00051
peptide microarray binding signal ([1]; peptide modifications: H3K14me1 H3K18me3, binder concentration: 500 nM): 0.0115 ± 0.00073
peptide microarray binding signal ([2]; peptide modifications: H3K14me1 H3K18me3, binder concentration: 10 nM): 0.0113 ± 0.00048
peptide microarray binding signal ([2]; peptide modifications: H3K14me1 H3K18me3, binder concentration: 100 nM): 0.0191 ± 0.00089
peptide microarray binding signal [3, 9]: 0.389 ± 0.079
peptide microarray binding signal [3, 10]: 0.473 ± 0.23
peptide microarray binding signal [4, 9]: 0.0513 ± 0.004
peptide microarray binding signal [4, 10]: 0.0139 ± 0.0023

B4: H3 11-23 T G G Kme2 A P R Kac Q L A T K (peptide)
chain: TGGKAPRKQLATK
peptide microarray binding signal ([1]; peptide modifications: H3K14me2 H3K18ac, binder concentration: 50 nM): 0.00868 ± 0.00034
peptide microarray binding signal ([1]; peptide modifications: H3K14me2 H3K18ac, binder concentration: 500 nM): 0.0165 ± 0.0015
peptide microarray binding signal ([2]; peptide modifications: H3K14me2 H3K18ac, binder concentration: 10 nM): 0.0173 ± 0.003
peptide microarray binding signal ([2]; peptide modifications: H3K14me2 H3K18ac, binder concentration: 100 nM): 0.0242 ± 0.0017
peptide microarray binding signal [3, 11]: 0.0129 ± 0.0016
peptide microarray binding signal [3, 12]: 0.0111 ± 0.00098
peptide microarray binding signal [4, 11]: 0.00806 ± 0.00086
peptide microarray binding signal [4, 12]: 0.00496 ± 0.00013

B5: H3 11-23 T G G Kme2 A P R Kme Q L A T K (peptide)
chain: TGGKAPRKQLATK
peptide microarray binding signal ([1]; peptide modifications: H3K14me2 H3K18me1, binder concentration: 50 nM): 0.00752 ± 0.0013
peptide microarray binding signal ([1]; peptide modifications: H3K14me2 H3K18me1, binder concentration: 500 nM): 0.0129 ± 0.00084
peptide microarray binding signal ([2]; peptide modifications: H3K14me2 H3K18me1, binder concentration: 10 nM): 0.013 ± 0.0021
peptide microarray binding signal ([2]; peptide modifications: H3K14me2 H3K18me1, binder concentration: 100 nM): 0.0405 ± 0.012
peptide microarray binding signal [3, 13]: 0.0136 ± 0.0009
peptide microarray binding signal [3, 14]: 0.00964 ± 0.0012
peptide microarray binding signal [4, 13]: 0.00565 ± 0.00074
peptide microarray binding signal [4, 14]: 0.0045 ± 0.00053

B6: H3 11-23 T G G Kme A P Rme2s K Q L A T K (peptide)
chain: TGGKAPRKQLATK
peptide microarray binding signal ([1]; peptide modifications: H3K14me1 H3R17me2s, binder concentration: 50 nM): 0.00793 ± 0.00067
peptide microarray binding signal ([1]; peptide modifications: H3K14me1 H3R17me2s, binder concentration: 500 nM): 0.0311 ± 0.0068
peptide microarray binding signal ([2]; peptide modifications: H3K14me1 H3R17me2s, binder concentration: 10 nM): 0.0249 ± 0.0026
peptide microarray binding signal ([2]; peptide modifications: H3K14me1 H3R17me2s, binder concentration: 100 nM): 0.0474 ± 0.0059
peptide microarray binding signal [3, 15]: 0.00508 ± 0.0026
peptide microarray binding signal [3, 16]: 0.0135 ± 0.0052
peptide microarray binding signal [4, 15]: 0.0103 ± 0.0018
peptide microarray binding signal [4, 16]: 0.00709 ± 0.00074

B7: H3 11-23 T G G Kme A P Rme2a K Q L A T K (peptide)
chain: TGGKAPRKQLATK
peptide microarray binding signal ([1]; peptide modifications: H3K14me1 H3R17me2a, binder concentration: 50 nM): 0.00643 ± 0.00034
peptide microarray binding signal ([1]; peptide modifications: H3K14me1 H3R17me2a, binder concentration: 500 nM): 0.0164 ± 0.0061
peptide microarray binding signal ([2]; peptide modifications: H3K14me1 H3R17me2a, binder concentration: 10 nM): 0.00633 ± 0.00014
peptide microarray binding signal ([2]; peptide modifications: H3K14me1 H3R17me2a, binder concentration: 100 nM): 0.0122 ± 0.0012
peptide microarray binding signal [3, 17]: 0.00328 ± 0.0014
peptide microarray binding signal [3, 18]: 0.00896 ± 0.0044
peptide microarray binding signal [4, 17]: 0.00393 ± 0.00055
peptide microarray binding signal [4, 18]: 0.00398 ± 0.00069

B8: H3 11-23 T G G Kme A P R Kme2 Q L A T K (peptide)
chain: TGGKAPRKQLATK
peptide microarray binding signal ([1]; peptide modifications: H3K14me1 H3K18me2, binder concentration: 50 nM): 0.009 ± 0.00035
peptide microarray binding signal ([1]; peptide modifications: H3K14me1 H3K18me2, binder concentration: 500 nM): 0.018 ± 0.00081
peptide microarray binding signal ([2]; peptide modifications: H3K14me1 H3K18me2, binder concentration: 10 nM): 0.00913 ± 0.00044
peptide microarray binding signal ([2]; peptide modifications: H3K14me1 H3K18me2, binder concentration: 100 nM): 0.0241 ± 0.008
peptide microarray binding signal [3, 19]: 0.0068 ± 0.0002
peptide microarray binding signal [3, 20]: 0.00588 ± 0.00018
peptide microarray binding signal [4, 19]: 0.00371 ± 0.00042
peptide microarray binding signal [4, 20]: 0.00271 ± 4.1e-05

B9: H3 11-23 T G G Kme A P Rme K Q L A T K (peptide)
chain: TGGKAPRKQLATK
peptide microarray binding signal ([1]; peptide modifications: H3K14me1 H3R17me1, binder concentration: 50 nM): 0.0069 ± 0.00032
peptide microarray binding signal ([1]; peptide modifications: H3K14me1 H3R17me1, binder concentration: 500 nM): 0.0148 ± 0.001
peptide microarray binding signal ([2]; peptide modifications: H3K14me1 H3R17me1, binder concentration: 10 nM): 0.00674 ± 0.00033
peptide microarray binding signal ([2]; peptide modifications: H3K14me1 H3R17me1, binder concentration: 100 nM): 0.0121 ± 0.00053
peptide microarray binding signal [3, 21]: 0.00587 ± 0.0018
peptide microarray binding signal [3, 22]: 0.0114 ± 0.0068
peptide microarray binding signal [4, 21]: 0.0084 ± 0.0022
peptide microarray binding signal [4, 22]: 0.00427 ± 0.0008

B10: H3 11-23 T G G Kme A P Rcit K Q L A T K (peptide)
chain: TGGKAPRKQLATK
peptide microarray binding signal ([1]; peptide modifications: H3K14me1 H3R17cit, binder concentration: 50 nM): 0.00351 ± 0.00027
peptide microarray binding signal ([1]; peptide modifications: H3K14me1 H3R17cit, binder concentration: 500 nM): 0.0134 ± 0.00059
peptide microarray binding signal ([2]; peptide modifications: H3K14me1 H3R17cit, binder concentration: 10 nM): 0.0121 ± 0.0023
peptide microarray binding signal ([2]; peptide modifications: H3K14me1 H3R17cit, binder concentration: 100 nM): 0.0268 ± 0.0021
peptide microarray binding signal [3, 23]: 0.00151 ± 0.00025
peptide microarray binding signal [3, 24]: 0.00223 ± 0.00013
peptide microarray binding signal [4, 23]: 0.00267 ± 0.00024
peptide microarray binding signal [4, 24]: 0.00271 ± 0.00023
